# In ChEMBL document CHEMBL1961873, “Compounds: GSK PKIS; Assays: Nanosyn kinase panel” (2012):
# Experiments:
# [1] = biological target: Sphingosine kinase 1 (Homo sapiens) (UniProt Q9NYA1); details: at 1 µM;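 also: mean SPHK1 inhibition value reported from the GSK PKIS kinase panel screen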
# [2] = biological target: T1, Sphingosine kinase 2 (Homo sapiens) (UniProt Q9NRA0); details: at 0.1 µM
# T1 sequence (whole entry): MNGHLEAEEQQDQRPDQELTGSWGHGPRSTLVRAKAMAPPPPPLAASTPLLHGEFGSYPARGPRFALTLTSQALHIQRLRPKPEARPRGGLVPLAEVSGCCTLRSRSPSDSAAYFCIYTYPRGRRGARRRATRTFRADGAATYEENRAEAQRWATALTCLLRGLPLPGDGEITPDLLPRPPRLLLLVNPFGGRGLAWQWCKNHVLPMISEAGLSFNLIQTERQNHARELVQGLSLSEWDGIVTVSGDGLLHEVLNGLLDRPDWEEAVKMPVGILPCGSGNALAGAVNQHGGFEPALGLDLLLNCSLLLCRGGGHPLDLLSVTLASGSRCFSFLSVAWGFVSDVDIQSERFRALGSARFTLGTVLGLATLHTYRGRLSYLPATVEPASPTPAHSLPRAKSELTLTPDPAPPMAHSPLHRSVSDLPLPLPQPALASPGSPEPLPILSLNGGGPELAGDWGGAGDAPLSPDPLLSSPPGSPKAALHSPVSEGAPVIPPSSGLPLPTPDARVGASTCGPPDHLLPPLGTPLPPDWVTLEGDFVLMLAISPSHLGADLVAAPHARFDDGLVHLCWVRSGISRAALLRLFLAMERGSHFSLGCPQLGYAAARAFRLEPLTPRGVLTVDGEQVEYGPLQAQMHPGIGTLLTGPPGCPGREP
# [3] = biological target: T1, Sphingosine kinase 2 (Homo sapiens); details: at 1 µM
# [4] = biological target: Casein kinase II subunit alpha (Homo sapiens) (UniProt P68400); details: at 0.1 µM
# Chain of Casein kinase II subunit alpha (Homo sapiens) (P68400 whole entry, looked up): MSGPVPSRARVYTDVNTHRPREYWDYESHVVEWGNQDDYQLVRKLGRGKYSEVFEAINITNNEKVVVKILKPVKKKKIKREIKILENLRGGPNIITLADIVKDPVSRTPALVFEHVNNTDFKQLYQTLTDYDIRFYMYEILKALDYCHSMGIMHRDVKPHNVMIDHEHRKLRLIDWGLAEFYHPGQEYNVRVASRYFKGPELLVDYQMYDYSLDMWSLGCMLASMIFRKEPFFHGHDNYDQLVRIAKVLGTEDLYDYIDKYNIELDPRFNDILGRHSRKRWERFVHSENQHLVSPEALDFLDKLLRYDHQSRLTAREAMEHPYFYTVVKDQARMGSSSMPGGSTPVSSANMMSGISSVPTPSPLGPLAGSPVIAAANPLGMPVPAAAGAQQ
# [5] = biological target: Casein kinase II subunit alpha (Homo sapiens) (UniProt P68400); details: at 1 µM
# [6] = biological target: T2, Inhibitor of nuclear factor kappa-B kinase subunit alpha (Homo sapiens) (UniProt O15111); details: at 0.1 µM
# T2 sequence (whole entry): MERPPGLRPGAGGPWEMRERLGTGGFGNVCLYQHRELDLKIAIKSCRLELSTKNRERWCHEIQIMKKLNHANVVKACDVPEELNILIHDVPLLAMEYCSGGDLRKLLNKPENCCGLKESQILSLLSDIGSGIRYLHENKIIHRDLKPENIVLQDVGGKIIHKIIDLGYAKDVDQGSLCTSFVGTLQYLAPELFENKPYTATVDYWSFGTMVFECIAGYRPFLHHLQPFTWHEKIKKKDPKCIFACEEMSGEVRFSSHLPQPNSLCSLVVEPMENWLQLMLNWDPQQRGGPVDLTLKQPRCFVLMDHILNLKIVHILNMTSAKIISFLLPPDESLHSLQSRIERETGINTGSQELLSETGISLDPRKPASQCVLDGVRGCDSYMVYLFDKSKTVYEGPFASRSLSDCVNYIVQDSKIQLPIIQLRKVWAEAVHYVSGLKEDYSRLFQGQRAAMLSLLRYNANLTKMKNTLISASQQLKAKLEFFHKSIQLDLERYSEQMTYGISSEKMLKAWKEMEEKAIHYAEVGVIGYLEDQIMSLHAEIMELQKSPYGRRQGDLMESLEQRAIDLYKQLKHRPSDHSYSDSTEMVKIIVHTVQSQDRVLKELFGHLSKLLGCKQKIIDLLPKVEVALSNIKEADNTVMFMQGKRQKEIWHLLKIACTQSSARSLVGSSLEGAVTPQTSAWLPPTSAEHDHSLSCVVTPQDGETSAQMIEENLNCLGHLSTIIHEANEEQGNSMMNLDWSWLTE
# [7] = biological target: T2, Inhibitor of nuclear factor kappa-B kinase subunit alpha (Homo sapiens); details: at 1 µM
# [8] = biological target: T3, Inhibitor of nuclear factor kappa-B kinase subunit beta (Homo sapiens) (UniProt O14920); details: at 0.1 µM
# T3 sequence (whole entry): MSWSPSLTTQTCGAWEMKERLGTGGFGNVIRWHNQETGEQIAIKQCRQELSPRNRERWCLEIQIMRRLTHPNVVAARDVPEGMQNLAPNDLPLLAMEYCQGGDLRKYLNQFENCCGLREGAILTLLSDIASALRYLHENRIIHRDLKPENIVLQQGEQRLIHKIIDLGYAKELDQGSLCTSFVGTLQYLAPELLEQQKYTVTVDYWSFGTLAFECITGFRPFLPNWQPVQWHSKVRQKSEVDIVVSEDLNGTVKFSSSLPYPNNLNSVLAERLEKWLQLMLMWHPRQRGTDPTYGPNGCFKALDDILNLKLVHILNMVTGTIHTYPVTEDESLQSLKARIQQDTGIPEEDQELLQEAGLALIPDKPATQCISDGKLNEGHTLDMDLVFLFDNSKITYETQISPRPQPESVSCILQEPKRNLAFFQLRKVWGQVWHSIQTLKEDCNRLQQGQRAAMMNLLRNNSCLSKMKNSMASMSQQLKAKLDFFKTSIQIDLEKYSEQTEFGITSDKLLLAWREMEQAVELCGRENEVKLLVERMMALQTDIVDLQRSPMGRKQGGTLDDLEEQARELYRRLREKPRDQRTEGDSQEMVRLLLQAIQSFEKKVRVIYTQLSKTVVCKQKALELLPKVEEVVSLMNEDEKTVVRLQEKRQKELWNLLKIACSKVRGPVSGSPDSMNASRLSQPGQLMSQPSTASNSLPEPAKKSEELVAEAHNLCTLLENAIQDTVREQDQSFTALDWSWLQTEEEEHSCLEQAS
# [9] = biological target: T3, Inhibitor of nuclear factor kappa-B kinase subunit beta (Homo sapiens); details: at 1 µM
# [10] = biological target: T4, Inhibitor of nuclear factor kappa-B kinase subunit epsilon (Homo sapiens) (UniProt Q14164); details: at 0.1 µM
# T4 sequence (whole entry): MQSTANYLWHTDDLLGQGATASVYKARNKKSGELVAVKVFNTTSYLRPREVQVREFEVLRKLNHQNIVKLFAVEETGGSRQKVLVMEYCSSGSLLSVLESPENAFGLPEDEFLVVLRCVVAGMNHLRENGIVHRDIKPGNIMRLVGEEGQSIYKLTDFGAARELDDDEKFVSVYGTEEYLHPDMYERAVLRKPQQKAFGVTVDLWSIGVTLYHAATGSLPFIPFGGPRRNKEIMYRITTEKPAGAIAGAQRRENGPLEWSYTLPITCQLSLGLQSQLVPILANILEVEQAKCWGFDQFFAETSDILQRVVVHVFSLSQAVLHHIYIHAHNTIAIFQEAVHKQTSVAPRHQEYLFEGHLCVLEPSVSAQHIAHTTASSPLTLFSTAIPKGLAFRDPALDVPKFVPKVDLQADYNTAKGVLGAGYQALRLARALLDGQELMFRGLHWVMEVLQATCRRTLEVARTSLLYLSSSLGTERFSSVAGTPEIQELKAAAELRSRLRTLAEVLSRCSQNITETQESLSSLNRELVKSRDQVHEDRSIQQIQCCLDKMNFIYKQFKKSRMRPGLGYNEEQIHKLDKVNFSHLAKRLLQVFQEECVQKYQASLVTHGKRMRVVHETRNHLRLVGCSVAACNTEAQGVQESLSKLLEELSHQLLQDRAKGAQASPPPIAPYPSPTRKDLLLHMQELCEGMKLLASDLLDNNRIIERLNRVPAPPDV
# [11] = biological target: T4, Inhibitor of nuclear factor kappa-B kinase subunit epsilon (Homo sapiens); details: at 1 µM
# [12] = biological target: T5, Serine/threonine-protein kinase Nek1 (Homo sapiens) (UniProt Q96PY6); details: at 0.1 µM
# T5 sequence (whole entry): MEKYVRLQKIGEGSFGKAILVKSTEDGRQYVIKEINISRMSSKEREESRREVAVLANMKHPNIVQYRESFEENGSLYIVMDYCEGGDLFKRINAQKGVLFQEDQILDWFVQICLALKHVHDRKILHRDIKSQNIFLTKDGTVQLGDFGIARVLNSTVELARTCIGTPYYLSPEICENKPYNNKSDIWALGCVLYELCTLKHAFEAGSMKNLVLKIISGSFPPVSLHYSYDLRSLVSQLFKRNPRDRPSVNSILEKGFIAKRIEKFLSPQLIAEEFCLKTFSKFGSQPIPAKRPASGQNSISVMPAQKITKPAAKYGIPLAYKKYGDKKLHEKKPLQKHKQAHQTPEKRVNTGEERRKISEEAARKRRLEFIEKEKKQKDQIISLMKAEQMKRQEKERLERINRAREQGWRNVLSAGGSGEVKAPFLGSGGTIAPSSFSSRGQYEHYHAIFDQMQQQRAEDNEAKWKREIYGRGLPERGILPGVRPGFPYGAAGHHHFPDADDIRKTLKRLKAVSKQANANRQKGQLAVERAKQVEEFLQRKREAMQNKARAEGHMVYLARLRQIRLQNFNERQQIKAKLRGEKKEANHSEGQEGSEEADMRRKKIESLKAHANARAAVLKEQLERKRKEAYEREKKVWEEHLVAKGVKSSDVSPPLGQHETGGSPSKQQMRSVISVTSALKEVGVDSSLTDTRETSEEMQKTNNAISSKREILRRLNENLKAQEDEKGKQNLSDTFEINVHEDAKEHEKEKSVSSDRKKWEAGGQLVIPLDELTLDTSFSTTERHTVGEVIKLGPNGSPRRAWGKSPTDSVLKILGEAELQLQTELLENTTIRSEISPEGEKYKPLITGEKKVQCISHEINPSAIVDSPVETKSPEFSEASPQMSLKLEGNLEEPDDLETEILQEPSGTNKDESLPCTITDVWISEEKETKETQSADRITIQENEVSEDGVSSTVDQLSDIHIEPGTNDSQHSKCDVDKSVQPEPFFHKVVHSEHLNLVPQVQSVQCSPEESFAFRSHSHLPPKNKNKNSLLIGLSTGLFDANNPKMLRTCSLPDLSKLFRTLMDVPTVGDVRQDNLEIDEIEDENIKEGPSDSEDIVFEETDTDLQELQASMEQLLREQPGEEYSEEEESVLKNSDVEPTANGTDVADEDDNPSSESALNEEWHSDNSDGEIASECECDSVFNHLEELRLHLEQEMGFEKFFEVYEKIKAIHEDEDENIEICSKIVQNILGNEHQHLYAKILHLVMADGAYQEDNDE
# [13] = biological target: T5, Serine/threonine-protein kinase Nek1 (Homo sapiens); details: at 1 µM
# [14] = biological target: T6, Serine/threonine-protein kinase Nek2 (Homo sapiens) (UniProt P51955); details: at 0.1 µM
# T6 sequence (whole entry): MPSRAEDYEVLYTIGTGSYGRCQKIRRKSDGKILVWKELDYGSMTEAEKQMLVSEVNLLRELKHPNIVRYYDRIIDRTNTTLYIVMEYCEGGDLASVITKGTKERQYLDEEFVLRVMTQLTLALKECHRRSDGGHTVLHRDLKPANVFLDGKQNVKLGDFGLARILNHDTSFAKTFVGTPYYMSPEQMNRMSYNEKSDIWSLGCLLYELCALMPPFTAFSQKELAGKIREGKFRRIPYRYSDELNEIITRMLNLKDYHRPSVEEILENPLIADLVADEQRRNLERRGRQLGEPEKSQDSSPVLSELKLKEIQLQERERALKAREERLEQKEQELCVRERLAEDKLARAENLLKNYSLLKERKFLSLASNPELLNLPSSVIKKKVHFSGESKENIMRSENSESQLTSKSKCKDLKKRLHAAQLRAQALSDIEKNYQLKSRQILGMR
# [15] = biological target: T6, Serine/threonine-protein kinase Nek2 (Homo sapiens); details: at 1 µM
# [16] = biological target: Serine/threonine-protein kinase Nek6 (Homo sapiens) (UniProt Q9HC98); details: at 0.1 µM
# Chain of Serine/threonine-protein kinase Nek6 (Homo sapiens) (Q9HC98 whole entry): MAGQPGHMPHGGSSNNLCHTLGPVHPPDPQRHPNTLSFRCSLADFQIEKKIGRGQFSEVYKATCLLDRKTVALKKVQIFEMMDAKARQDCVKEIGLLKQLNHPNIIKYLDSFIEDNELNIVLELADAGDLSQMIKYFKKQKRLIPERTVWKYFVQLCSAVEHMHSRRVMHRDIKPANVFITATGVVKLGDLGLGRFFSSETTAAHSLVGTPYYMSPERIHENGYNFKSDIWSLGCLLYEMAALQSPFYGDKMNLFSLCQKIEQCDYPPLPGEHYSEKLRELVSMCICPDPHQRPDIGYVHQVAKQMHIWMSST
# [17] = biological target: Serine/threonine-protein kinase Nek6 (Homo sapiens) (UniProt Q9HC98); details: at 1 µM
# [18] = biological target: Serine/threonine-protein kinase Nek7 (Homo sapiens) (UniProt Q8TDX7); details: at 0.1 µM
# Chain of Serine/threonine-protein kinase Nek7 (Homo sapiens) (Q8TDX7 whole entry, looked up): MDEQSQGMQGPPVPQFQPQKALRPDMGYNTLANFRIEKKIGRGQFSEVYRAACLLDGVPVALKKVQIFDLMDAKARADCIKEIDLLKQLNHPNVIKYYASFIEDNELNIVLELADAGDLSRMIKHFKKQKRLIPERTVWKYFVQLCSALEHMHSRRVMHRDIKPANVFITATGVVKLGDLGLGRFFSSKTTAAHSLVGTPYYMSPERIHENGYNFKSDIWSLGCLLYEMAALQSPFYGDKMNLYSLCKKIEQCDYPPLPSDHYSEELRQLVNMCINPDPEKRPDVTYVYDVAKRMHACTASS
# [19] = biological target: Serine/threonine-protein kinase Nek7 (Homo sapiens) (UniProt Q8TDX7); details: at 1 µM
# [20] = biological target: T7, Serine/threonine-protein kinase Nek9 (Homo sapiens) (UniProt Q8TD19); details: at 0.1 µM;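 also: reported value is the mean percent inhibition of NEK9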
# T7 sequence (whole entry): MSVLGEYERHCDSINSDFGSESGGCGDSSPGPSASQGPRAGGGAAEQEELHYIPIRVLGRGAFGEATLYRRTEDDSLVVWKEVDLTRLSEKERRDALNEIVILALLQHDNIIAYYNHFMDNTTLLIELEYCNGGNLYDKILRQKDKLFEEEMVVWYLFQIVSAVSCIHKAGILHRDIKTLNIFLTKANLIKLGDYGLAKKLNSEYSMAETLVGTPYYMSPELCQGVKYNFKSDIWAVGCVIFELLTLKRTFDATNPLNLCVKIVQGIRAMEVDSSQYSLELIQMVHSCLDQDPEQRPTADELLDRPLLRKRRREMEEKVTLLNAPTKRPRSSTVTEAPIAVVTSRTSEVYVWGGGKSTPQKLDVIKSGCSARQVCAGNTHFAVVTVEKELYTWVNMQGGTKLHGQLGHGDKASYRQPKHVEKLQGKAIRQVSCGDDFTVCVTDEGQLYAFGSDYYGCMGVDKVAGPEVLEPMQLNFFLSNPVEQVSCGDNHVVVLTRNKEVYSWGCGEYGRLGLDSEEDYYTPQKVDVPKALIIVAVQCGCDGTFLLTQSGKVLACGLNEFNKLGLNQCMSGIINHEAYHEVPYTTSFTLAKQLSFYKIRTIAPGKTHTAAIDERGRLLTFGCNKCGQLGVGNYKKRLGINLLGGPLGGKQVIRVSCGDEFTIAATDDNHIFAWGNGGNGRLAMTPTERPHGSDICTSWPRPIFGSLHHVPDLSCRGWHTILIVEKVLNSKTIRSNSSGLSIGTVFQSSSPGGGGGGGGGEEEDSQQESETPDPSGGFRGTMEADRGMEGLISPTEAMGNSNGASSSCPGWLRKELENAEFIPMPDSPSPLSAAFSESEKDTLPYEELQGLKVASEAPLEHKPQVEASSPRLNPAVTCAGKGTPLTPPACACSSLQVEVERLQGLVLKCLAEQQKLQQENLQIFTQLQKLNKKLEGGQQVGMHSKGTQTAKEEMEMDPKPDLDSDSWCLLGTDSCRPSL
# Chain of Sphingosine kinase 1 (Homo sapiens) (Q9NYA1 whole entry): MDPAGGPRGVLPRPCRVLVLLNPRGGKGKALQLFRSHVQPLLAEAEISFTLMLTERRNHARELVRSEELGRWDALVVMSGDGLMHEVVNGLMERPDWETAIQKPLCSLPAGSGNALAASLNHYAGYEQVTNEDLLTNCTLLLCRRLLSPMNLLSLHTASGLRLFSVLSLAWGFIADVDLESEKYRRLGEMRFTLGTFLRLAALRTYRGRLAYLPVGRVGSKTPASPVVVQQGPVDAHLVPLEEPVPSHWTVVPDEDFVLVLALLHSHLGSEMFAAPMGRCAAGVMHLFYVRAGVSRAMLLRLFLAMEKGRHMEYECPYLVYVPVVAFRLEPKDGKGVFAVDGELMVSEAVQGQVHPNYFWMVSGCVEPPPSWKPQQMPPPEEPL
smiles,measurement,setting,value
COc1ccc2cc(-c3c(-c4ccncc4)nc(-c4ccc([S+](C)[O-])cc4)n3C)ccc2c1 (stereo not given),inhibition,[1],-3.23%
same,inhibition,[2],-1.61%
same,inhibition,[3],-1.21%
same,inhibition,[4],0.27%
same,inhibition,[5],-4.21%
same,inhibition,[6],3.64%
same,inhibition,[7],0.12%
same,inhibition,[8],3.95%
same,inhibition,[9],3.93%
same,inhibition,[10],4.41%
same,inhibition,[11],4.64%
same,inhibition,[12],1.1%
same,inhibition,[13],1.54%
same,inhibition,[14],3.66%
same,inhibition,[15],3.14%
same,inhibition,[16],0.57%
same,inhibition,[17],-1.38%
same,inhibition,[18],2.77%
same,inhibition,[19],2.17%
same,inhibition,[20],7.56%
